Pf growth 96h: inhibits malaria parasite growth, 96 h; P. falciparum luciferase reporter growth, 96 h; Potency, µM (top dose mostly 28.7 µM), actives largely listed as inhibitors; AID 504834; 6.9% of 320,000 active
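Cell-based qHTS: luciferase-tagged P. falciparum in erythrocytes (2% hematocrit, 0.05% parasitemia final) incubated with compounds for 96 hours, 37 C, 5% CO2; luciferase detection reagent then added and luminescence measured.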
Vaccinia mCherry: inhibitors of vaccinia virus infection (mCherry reporter signal); Vaccinia virus mCherry reporter infection, fluorescence; Potency, µM (doses to about 36.5 µM), usual class: inhibitors; 0.63% of 310,000 active; calls by dose curve; tested in A549 cells; further: nearly all actives have a fitted effect of over 35% in size
Pf growth 48h: inhibits P. falciparum growth in the first generation, 48 h | P. falciparum luciferase growth in erythrocytes, 48 h | Potency, µM (top dose mostly 28.7 µM), actives largely listed as inhibitors | 5.9% of 310,000 active | AID 504832
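A one-generation exposure of luciferase-tagged malaria parasites in RPMI 1640/Albumax erythrocyte culture, 37 C and 5% CO2. Inhibition is inferred from decreased luminescence after adding detection reagent.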
NS1 function inh: blocks influenza NS1 protein function; 0.4% of 270,000 active; Potency, µM (titrated, usually from 46.1 µM); AID 2326; calls by dose curve; further: actives are rising curves; nearly all actives have a fitted effect of over 50% in size
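Read-out: OD600 growth recovery of NS1-expressing budding yeast. Cells grown overnight at 30C in -URA glucose medium, washed, resuspended and diluted 1:100 in 2% galactose assay medium, pH 6.0. Same strain lacking NS1 served as positive control.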
HCV inhibitor: inhibitors of hepatitis C virus infection; Huh7.5.1 HCVcc-Cre infection, luciferase reporter, 44 h; Potency, µM (top dose mostly 41.8 µM), hits mostly inhibitors; 3.4% of 340,000 active
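Luciferase read-out (15 sec integration) after a 15 min room-temperature substrate step quantifies HCVcc-Cre infection. Cells, 1,000 per well, had compound added 4 h post-plating, then virus at ~0.5 moi, and were cultured 44 h.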
VACV Venus inh: inhibitors of vaccinia virus (Venus reporter). Vaccinia virus Venus reporter expression, fluorescence. Potency, µM (top dose mostly 36.5 µM), most hits filed as inhibitors. 0.46% of 330,000 active. AID 720580; calls by dose curve; tested in A549 cells; further: nearly all actives have a fitted effect of over 30% in size
Hits are given with their value; 0 = inactive; ? = inconclusive; - = not tested or not shown; ! = a repeat was not active; [ ] = dose if it differs, or a comment. In the library only some 11% were active in any assay of this set; here they are far more common. Unless noted, the call rests on the fitted dose curve; in most records, active means well fitted inhibition curve with a large enough effect; inconclusive means small, poorly fitted or top-dose-only effect, or another doubt; inactive means no such curve, though single readings can be large or run the other way.

SMILES | Pf growth 96h | Vaccinia mCherry | Pf growth 48h | NS1 function inh | HCV inhibitor | VACV Venus inh
COCCCN=C1NN=C(c2cc(C)n(-c3ccccc3)c2C)CS1 | 8.3µM | ? | 10µM | 0 | ? | 0
CCCn1cc(S(=O)(=O)c2ccc(CC)cc2)c(=O)c2cc(F)c(N(CC)CC)cc21 | - | 0 | - | - | - | 0
Cc1ccc(-n2c(Cc3cccc4ccccc34)n[nH]c2=S)c(C)c1 | ? | - | 0[5.75 µM] | 0 | 0 | -
CCCN(CC(=O)Nc1ccccc1OC)C(=O)c1cccc(S(=O)(=O)NCc2ccccc2)c1 | 10µM | 0 | ? | - | 0 | 0
Cc1nonc1NC(=O)CSc1ccccn1 | 0 | 0 | 0 | 0 | 0 | 0
O=C(Nc1nc(-c2cccs2)cs1)c1ccco1 | 0 | - | 0 | 0 | ? | -
COc1cnc(-c2ccccn2)nc1Oc1ccccc1Cl | 2.6µM | - | 7.4µM | 0 | ? | -
Cc1ccccc1N=C/C=C1\N(C)c2ccccc2C1(C)C | - | - | 0 | 0 | 0 | -
COc1cc(-c2cc(OC)c3c(C)oc(C)c3c(=O)c2)ccc1O | 3.7µM | 0 | ? | 0 | ? | 0
COc1cc([C@H]2[C@@H]3CCCC[C@]3(O)CCN2Cc2ccccc2F)ccc1O | 11.7µM | 0 | ? | 0 | 0 | 0
COc1ccc(N(CC(=O)N2CCCCCC2)S(=O)(=O)c2ccccc2[N+](=O)[O-])c(OC)c1 | 0 | 0 | 11.7µM | 0 | 0 | 0
O=C1c2ccccc2C(Nc2ccc(F)c(Cl)c2)N1c1ccccn1 (stereo not drawn) | 4.65µM | 0 | - | 0 | 0 | 0
O=C(NCCc1ccccc1C(F)(F)F)C1CCC(=O)N(CCCN2CCCC2=O)C1 (stereo not drawn) | 9.28µM | 0 | 0 | 0 | 0 | 0
CCOc1ccc(-n2c(-c3ccccc3)c[n+]3c2CCCCC3)cc1 | ? | - | ? | 0 | ? | -
CS(=O)(=O)N(CC(=O)Nc1ccc(CC#N)cc1)c1ccc(C23CC4CC(CC(C4)C2)C3)cc1 | ? | ? | 10µM | 0 | ? | ?
Cc1ccccc1OCc1nnc(SCC(=O)Nc2ccc3nc(SCC(=O)Nc4ccccc4)sc3c2)n1C | 10µM | 0 | 13µM | 0 | 1.1µM | 0
C=C(C)CNC(=O)c1ccc(OC2CCN(S(=O)(=O)N(C)C)CC2)cc1 | 13µM | 0 | 0 | 0 | 0 | 0
CCc1ccc2c(COC(=O)c3n[nH]c4ccccc34)cc(=O)oc2c1 | 0 | 0 | 0 | 0 | 10µM | ?
CCOC(=O)C1(Cc2cccc(Cl)c2)CCCN(C(=O)c2cc(C)on2)C1 (stereo not drawn) | 0 | 0 | 0 | 0 | - | 0
Cc1ccc(S(=O)(=O)c2cnc(-c3ccccc3)nc2N2CCCCC2)cc1 | 0 | - | 13.1µM | 0 | ? | -
Cc1ccc(NC(=O)c2cccs2)cc1NC(=O)c1cccc(F)c1 | ? | - | 0 | 0 | 0 | -
CCn1cc(C(=O)OCC(=O)Nc2ccc(F)cc2F)c(=O)c2ccc(C)nc21 | - | 0 | - | - | - | 0
CC(=O)n1cc([C@H]2C=C(C(=O)Nc3ccccc3)O[C@@H](OCc3ccc(CO)cc3)C2)c2ccccc21 | 11.7µM | 0 | 8.28µM | ? | 0[8.37 µM] | ?
CCCCc1c(C)nc2ccccc2c1SCCC#N | ? | 0 | ? | 0 | ? | 0
CC(C)(C)P(=O)(c1ccncc1)N1CCCC1 (stereo not drawn) | 0.738µM | 0 | ? | 0 | 0 | 0
SMILES | Pf growth 96h | Vaccinia mCherry | Pf growth 48h | NS1 function inh | HCV inhibitor | VACV Venus inh
Cc1cccc2sc(NC(=O)c3ccc(Cl)s3)nc12 | 13µM | 0 | - | 0 | 10µM | 0
COCCN1C(=O)c2ccccc2C(C(=O)NCc2ccco2)C1c1c[nH]c2ccccc12 (stereo not drawn) | 0 | - | ? | 0 | 0 | 0
COc1cccc(CN(C)C(=O)c2[nH]c(C)c(C(C)=O)c2C)c1OC | 7.38µM | 0 | 11.7µM | 0 | 11.2µM | 0
Cc1nc(CS(=O)c2ccccc2)cc(N2CCOCC2)n1 (stereo not drawn) | 8.28µM | - | ? | 0 | 0 | 0
CC(C)(C)c1ccc(S(=O)(=O)N2CCC(c3nc4ccc(Cl)cc4[nH]3)CC2)cc1 | 0 | ? | 12µM | 0 | ? | ?
Cc1csc2ncnc(NNC(=O)c3ccc(Cl)cc3)c12 | ? | 0 | 0 | 0 | 7.94µM | 0
O=C(Oc1ccc(-c2cnc3ccccc3n2)cc1)c1cccc([N+](=O)[O-])c1 | 0 | - | 0 | 0 | 0 | 0
O=C(Nc1ccc(NC(=O)c2cc([N+](=O)[O-])ccc2N2CCOCC2)cc1)c1cccs1 | 0 | - | 0[5.75 µM] | - | ? | -
CCCN(C(=O)c1cccc(S(=O)(=O)N2CCN(Cc3ccccc3)CC2)c1)C1CCS(=O)(=O)C1 (stereo not drawn) | 0 | 0 | ? | - | ? | 0
COC(=O)c1[nH]c2ccc(F)cc2c1NS(=O)(=O)c1ccc(OC)cc1 | 0 | ? | 0 | 0 | 0 | 0
COc1ccc(CCNC(=O)c2ccc(CS(=O)(=O)Cc3cccc(C)c3)o2)cc1OC | ? | 0 | 0 | 0 | 22µM | 0
N#C/C(=C\c1ccc(-c2ccc(C(=O)O)cc2)o1)C(=O)Nc1ccc(F)cc1 | 9.3µM | - | 0 | 0 | 0 | -
C=C1C(O)[C@@H]2O[C@]3(CC[C@H](/C=C/C(C)[C@@H]4CC(C)=CC5(O[C@H](C[C@@](C)(O)C(=O)O)CCC5O)O4)O3)CC[C@H]2O[C@@H]1C(O)CC(C)[C@H]1OC2(CCCCO2)CCC1C (stereo partly drawn) | - | 0 | - | - | ? | 0.316µM
CC(C)C(=O)NNC(=O)CSc1ncnc2c1cnn2-c1ccccc1Cl | 0 | - | 0[0.00184 µM] | 0 | 0 | -
O=C(CNC(=O)c1ccccc1F)N/N=C/c1cc(Br)ccc1OC(=O)/C=C/c1ccco1 | ? | ? | 10µM | 0 | 6.3µM | 0
CC1(C)C(=O)Nc2ccccc2N1C(=O)COc1cc(Cl)ccc1Cl | ? | - | 12µM | - | 0 | -
Cc1cccc(-n2c(SCC(=O)N3CCCC3)nnc2-c2ccccn2)c1C | 0 | 0 | 0 | 0 | 0 | 0
C#Cc1ccc(CN2CCN(CCCc3ccccc3)C(CCO)C2)cc1 (stereo not drawn) | ? | 0 | 0 | 0 | 0 | 0
CCCCc1c(O)nc(SCC(=O)NCCc2ccc(OC)c(OC)c2)[nH]c1=O | 5.9µM | - | 0 | 0 | 0 | 0
O=C(CSc1nnc(-c2c[nH]c3ccccc23)o1)N1CCCCC1 | ? | 0 | 0 | 0 | 0 | 0
Cc1cc(N)ccc1-c1cc2ccccc2oc1=O | ? | 0 | 0 | 0 | ? | 0
CCc1nnc(NC(=O)c2c(OC)cccc2OC)s1 | 0 | - | 0 | 0 | 0 | -
COc1ccc(CN2C3CCCC2CC(NC(=O)Nc2cccc(C)c2)C3)cc1 (stereo not drawn) | 0 | 0 | 7.38µM | 0 | ? | 0
O=C(CSc1nccc(=O)[nH]1)Nc1ccc(F)c([N+](=O)[O-])c1 | 0 | 0 | 0 | 0 | 0 | 0
Cc1cccc(N2CCN(C(=O)c3ccncc3)CC2C)c1 (stereo not drawn) | - | - | 0 | 0 | ? | -
COCCn1c(-c2cccs2)csc1=Nc1cccnc1 | ? | 0 | 0 | 0 | 0 | 0
CN(CC(=O)NC1CC(C)(C)NC(C)(C)C1)S(=O)(=O)c1ccc(Br)cc1 | 0 | 0 | 0 | 0 | ? | 0
COC(=O)c1c(NC(=O)CC2SCC(C(=O)OC)NC2=O)sc2c1CCCC2 (stereo not drawn) | 0 | - | - | 0 | ? | -

Screening data: PubChem BioAssay, National Center for Advancing Translational Sciences (NCATS)
